LmPK inhibitor = qHTS Assay for Inhibitors of Leishmania Mexicana Pyruvate Kinase (LmPK) | Q27686 | actives 0.37% (n = 290,000) | Potency, µM (top dose mostly 57.5 µM), actives largely listed as inhibitors | purified LmPK, Kinase-Glo ATP luminescence, 1 h
Target sequence (Q27686 whole entry, looked up): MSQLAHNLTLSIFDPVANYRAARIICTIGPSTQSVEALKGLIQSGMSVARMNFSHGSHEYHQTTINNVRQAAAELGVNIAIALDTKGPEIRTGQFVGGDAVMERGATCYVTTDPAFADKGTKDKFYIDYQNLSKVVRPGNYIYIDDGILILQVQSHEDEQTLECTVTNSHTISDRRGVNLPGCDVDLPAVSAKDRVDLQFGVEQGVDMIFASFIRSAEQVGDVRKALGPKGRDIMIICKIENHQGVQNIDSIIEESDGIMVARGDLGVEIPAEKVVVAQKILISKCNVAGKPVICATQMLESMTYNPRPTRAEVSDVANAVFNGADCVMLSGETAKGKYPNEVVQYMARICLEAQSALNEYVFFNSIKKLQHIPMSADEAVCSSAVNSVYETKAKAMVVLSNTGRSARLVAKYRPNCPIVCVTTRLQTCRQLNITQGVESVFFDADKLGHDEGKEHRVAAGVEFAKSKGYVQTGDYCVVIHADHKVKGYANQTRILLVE
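qHTS format; LmPK 0.1 nM; substrates PEP 0.5 mM and ADP 0.1 mM. One-hour room-temperature incubation, then coupled luciferase luminescence; 0.5 nM enzyme wells mark activation.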
Cycloheximide cs = Cycloheximide Counterscreen for Small Molecule Inhibitors of Shiga Toxin; actives 12% (n = 300,000); AID 2314, 2010; cell reporter, cycloheximide protein synthesis inhibition counterscreen; max response, %; in the data active = max response mostly above about 13%, no sharp cut-off; inactive = mostly below about 14%; note: read at 38.3 µM for the half of the compounds with a filed dose
Giardia FBPA inh = qHTS Assay for Inhibitors of Fructose-1,6-bisphosphate Aldolase from Giardia Lamblia; A8B2U2; purified Giardia FBPA; Potency, µM (titrated, usually from 59.6 µM), actives largely listed as inhibitors; actives 0.71% (n = 290,000); AID 2451, 2010; note: nearly all actives have a fitted effect of over 55% in size
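40 nM FBPA preincubated 10 min at RT with compound (up to 57.5 uM final), then substrate plus GAPDH/TPI/NAD/arsenate coupling and diaphorase/resazurin added. Fluorescence read after 20 min at RT, 525/598 nm.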
Shiga toxin inh = A qHTS for Small Molecule Inhibitors of Shiga Toxin | Vero cells, Shiga toxin protein synthesis inhibition reporter | inhibition, % at 38.7 µM | actives 9.2% (n = 290,000); in the data active = inhibition mostly above about 28%, no sharp cut-off; inactive = mostly below about 43%
NS1 function inh = qHTS Assay for Inhibitors of Influenza NS1 Protein Function; Potency, µM (highest dose often 46.1 µM); actives 0.4% (n = 270,000); calls by dose curve; note: actives are rising curves; nearly all actives have a fitted effect of over 50% in size
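A cell-based growth assay was used: compounds that relieve NS1-induced slow growth of budding yeast raise OD600. Assay medium was yeast nitrogen base with ammonium sulphate and -URA supplement, pH 6.0, with 2% galactose.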
Hits are given with their value. Only some compounds are listed: those with a hit (about 14% of all), similar ones and a draw of the others. Unless noted, calls come from the whole dose curve; as a rule, active = well fitted curve in the direction sought with a large enough effect; inconclusive = small, poorly fitted or top-dose-only effect, or another doubt; inactive = no such curve, though single readings can be large; an effect the other way counts as inactive or inconclusive.

O=C(CCSCc1ccccc1)Nc1ccc2c(c1)OCCO2 was read as LmPK inhibitor inactive, Cycloheximide cs 58.5, Giardia FBPA inh inactive, Shiga toxin inh 48.2 and NS1 function inh inactive.
C/C(=N/NC(=O)c1ccccn1)c1c[nH]c2ccccc12 was read as LmPK inhibitor inactive, Cycloheximide cs 56, Giardia FBPA inh inactive, Shiga toxin inh 92 and NS1 function inh inactive.
For Cc1onc(COc2ccccc2O)c1Br the results were LmPK inhibitor inactive, Cycloheximide cs 18, Giardia FBPA inh inactive, Shiga toxin inh inactive and NS1 function inh inactive.
COc1ccc2c(c1)C1=C(CC2)C(c2ccc(C)cc2)NC(=S)N1 (configuration not stated) was read as LmPK inhibitor inactive, Cycloheximide cs inactive, Giardia FBPA inh inactive and Shiga toxin inh inactive.
For CC1CC(=O)N(c2ccc(NCCc3ccc(O)cc3)c([N+](=O)[O-])c2)C1=O (configuration not stated) the results were LmPK inhibitor inactive, Cycloheximide cs 22, Giardia FBPA inh inactive and Shiga toxin inh 41.
Screening O=C(O)c1ccc2c(c1)C(=O)N(c1ccc(Nc3ccccc3)cc1)C2=O returned LmPK inhibitor inactive, Cycloheximide cs inactive, Giardia FBPA inh inactive, Shiga toxin inh inactive and NS1 function inh inactive.
Screening Cn1ccc(C(=O)Nc2ccc(Br)cc2Br)n1 returned LmPK inhibitor inactive, Cycloheximide cs 104, Giardia FBPA inh inactive, Shiga toxin inh 167 and NS1 function inh inactive.
For c1ccc(-n2ncc3c(NCc4ccc5c(c4)OCO5)ncnc32)cc1 the results were LmPK inhibitor inactive, Cycloheximide cs 20, Giardia FBPA inh inactive, Shiga toxin inh 42 and NS1 function inh inactive.
COc1ccc(C(=O)O/N=C(\C)c2cnccn2)cc1 was read as LmPK inhibitor inconclusive, Cycloheximide cs inactive, Giardia FBPA inh inactive, Shiga toxin inh inactive and NS1 function inh inactive.
For Cc1cccc(C)c1OCC(O)Cn1nnc2ccccc21 (configuration not stated) the results were LmPK inhibitor inactive, Cycloheximide cs 16, Giardia FBPA inh inactive, Shiga toxin inh inactive and NS1 function inh inactive.
`Clc1ccc(-c2csc(N3CCN(c4ccccc4)CC3)n2)cc1` gave LmPK inhibitor inactive, Cycloheximide cs inactive, Giardia FBPA inh inactive, Shiga toxin inh inactive and NS1 function inh inactive.
Screening COc1cc(C(=O)Nc2ccc(N3CCOCC3)cc2)ccc1OCc1c(C)noc1C returned LmPK inhibitor inactive, Cycloheximide cs inactive, Giardia FBPA inh inactive, Shiga toxin inh inactive and NS1 function inh inactive.
`CC1CN=C(N(C(=S)Nc2ccccc2)c2cccc(C(F)(F)F)c2)S1` (configuration not stated) gave LmPK inhibitor inactive, Cycloheximide cs 14, Giardia FBPA inh inactive, Shiga toxin inh inactive and NS1 function inh inactive.
For Cc1ccc(CNC(=O)[C@@H]2C[C@H]2[C@@H](NP(=O)(c2ccccc2)c2ccccc2)c2ccccc2)o1 the results were Giardia FBPA inh inactive.
Screening Cc1ccc(-c2nnc(SCc3ccccc3F)o2)cc1 returned LmPK inhibitor inactive, Cycloheximide cs 44, Giardia FBPA inh inactive, Shiga toxin inh 63 and NS1 function inh inactive.
Screening O=C(C(=O)N1CCN(c2ccc([N+](=O)[O-])cc2)CC1)c1cn(CC(=O)N2CCOCC2)c2ccccc12 returned LmPK inhibitor inactive, Cycloheximide cs inactive, Shiga toxin inh inactive and NS1 function inh inactive.
Screening CC(=O)N1CCN(C(=O)CSc2cc(C)c(Br)cc2C)CC1 returned LmPK inhibitor inactive, Cycloheximide cs 34.1, Shiga toxin inh 48.2 and NS1 function inh inactive.
For CC(C)(C)C1=CC(=Nc2ccccc2N)C=C(C(C)(C)C)C1=O the results were LmPK inhibitor inactive, Cycloheximide cs inactive, Giardia FBPA inh inactive, Shiga toxin inh inactive and NS1 function inh inactive.
`COc1ccccc1-c1nc(COc2ccc(Cl)cc2Cl)no1` gave LmPK inhibitor inactive, Cycloheximide cs 52, Giardia FBPA inh inactive, Shiga toxin inh 91 and NS1 function inh inactive.
`Cc1cc(NS(=O)(=O)c2ccc(NC(=O)/C=C/c3ccccc3Cl)cc2)no1` gave LmPK inhibitor inactive, Cycloheximide cs inactive, Giardia FBPA inh inactive, Shiga toxin inh inactive and NS1 function inh inactive.
`CN(N=O)C(=O)N[C@H]1C(O)C(O)C(CO)O[C@@H]1O` (some centres not stated) gave Giardia FBPA inh inactive.
Screening Cc1cccc2nc(CSc3nnc(N)s3)cn12 returned LmPK inhibitor inactive, Cycloheximide cs 22, Giardia FBPA inh inactive and Shiga toxin inh 65.
